Assay outcomes (PubChem BioAssay)
AGP1-GFP MLPCN: yeast TOR pathway AGP1-GFP modulation; S. cerevisiae AGP1-GFP multiplex flow cytometry, 3 h; GFP as percent of DMSO wells; GFP response vs DMSO, % at 10 µM; actives 0.02% (n = 320,000); AID 2066;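 active = GFP response relative to DMSO above a set limit, near screen average plus 3 SD, cut at about 150% in these data; inconclusive = fewer than 70 cells counted for the yeast strain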;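 also: median GFP channel fluorescence of the gated AGP1 strain per well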
CIT2 TOR yeast: alters CIT2-GFP fluorescence in TOR pathway yeast screen; actives 0.065% (n = 320,000); AID 2029; GFP response vs DMSO, % at 10 µM; S. cerevisiae CIT2-GFP strain, flow cytometry, 3 h; 100 means same as DMSO wells;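 active = GFP response relative to DMSO above a set limit, near the screen mean plus 3 SD, cut at about 150% in these data; inconclusive = Fewer than 70 cells measured for a yeast strain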;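 also: ratio of well median GFP fluorescence to mean of DMSO wells on the plate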
MEP2-GFP yeast: yeast TOR pathway MEP2-GFP modulation; S. cerevisiae MEP2-GFP strain, flow cytometry GFP, 3 h; 100% = DMSO control level; GFP response vs DMSO, % at 10 µM; actives 0.51% (n = 330,000); AID 2016;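 active = GFP response versus DMSO above a set limit, roughly screen mean plus 3 SD, cut at about 180% in these data; inconclusive = fewer than 70 cells counted for a yeast strain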;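 also: median GFP fluorescence of the barcode-gated MEP2-GFP cells per well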
LAP4 TOR yeast: modulators of TOR pathway LAP4-GFP in S. cerevisiae; S. cerevisiae LAP4-GFP multiplex, flow cytometry GFP, 3 h; median GFP as percent of DMSO wells; GFP response vs DMSO, % at 10 µM; actives 0.34% (n = 320,000); AID 2023;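 active = GFP response vs DMSO above a set limit, about the screen mean plus 3 SD, cut at about 150% in these data; inconclusive = under 70 cell events counted for the yeast strain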
RPL19A TOR yeast: yeast TOR pathway RPL19A-GFP modulation. S. cerevisiae RPL19A-GFP strain, flow cytometry, 3 h; hits give low values. percent response vs DMSO, % at 10 µM. actives 0.3% (n = 330,000). AID 2025;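 active = percent response vs DMSO below 50%; inconclusive = fewer than 70 events counted for the yeast strain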;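 also: median channel GFP fluorescence of the barcoded RPL19A-GFP strain; ratio of sample median GFP to plate DMSO average so 100% = DMSO; lower means less RPL19A-GFP as with rapamycin TOR inhibition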
GASC-1 inh: blocks human GASC-1 demethylase activity. Q9H3R0. GST-JMJD2C(1-420) H3K9me3 demethylation, DELFIA europium. actives 0.069% (n = 330,000). AID 2099. inhibition, % at 2.35 µM;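 active = more than half of a compound's replicate wells show inhibition beyond 50%, single wells judged on their own value; inconclusive = some, but no more than half, of replicates pass 50% inhibition; inactive = no replicate passes 50% inhibition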;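 also: signal counts dimethyl H3K9 product captured on neutravidin plate; 0% = median of DMSO wells and 100% = 0.3 times that DMSO median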
Target sequence (Q9H3R0 1-420 limits assumed): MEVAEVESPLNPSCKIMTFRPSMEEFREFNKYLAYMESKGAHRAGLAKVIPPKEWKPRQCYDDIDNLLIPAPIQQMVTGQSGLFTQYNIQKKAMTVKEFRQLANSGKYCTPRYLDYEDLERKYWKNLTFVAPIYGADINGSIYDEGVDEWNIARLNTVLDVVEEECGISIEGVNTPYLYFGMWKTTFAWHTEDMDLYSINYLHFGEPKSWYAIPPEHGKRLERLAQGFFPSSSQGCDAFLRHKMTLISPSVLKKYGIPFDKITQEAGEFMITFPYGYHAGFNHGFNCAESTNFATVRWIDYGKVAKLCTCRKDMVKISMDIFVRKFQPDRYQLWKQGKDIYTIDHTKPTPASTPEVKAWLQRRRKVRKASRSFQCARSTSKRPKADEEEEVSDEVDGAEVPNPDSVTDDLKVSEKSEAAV
Numbers without * were called inactive; ? = inconclusive; . = no result given; [ ] = dose if it differs, or a comment. An excerpt weighted towards active compounds, which were near 0.97% of everything screened.

SMILES	AGP1-GFP MLPCN	CIT2 TOR yeast	MEP2-GFP yeast	LAP4 TOR yeast	RPL19A TOR yeast	GASC-1 inh
CCOc1ccc2nc(SCC(=O)NCC3CCCO3)c(C#N)cc2c1 (centres undefined)	49	93	211*	112	99	2
O=C(c1ncc[nH]1)c1cccs1	104	96	100	106	100	-5
Cc1cc(C(=O)NNC(=O)c2c(-c3c(Cl)cccc3Cl)noc2C)no1	114	150*[may fluoresce green]	106	103	92	7
Oc1c(Br)cc(Br)cc1C=Nc1ccc2c(c1)OCCO2	86	85	94	83	108	-34
CCOC(=O)c1cc(=O)c2ccc(OCC(=O)Nc3ccc(F)cc3)cc2o1	102	109	106	105	98	-5
CC/C(C)=N/Nc1nc2c(c(=O)[nH]c(=O)n2C)n1Cc1ccccc1	100	98	108	93	99	1
Cc1cccc(C(=O)NC(=S)NCc2ccccc2)c1	95	92	98	108	99	1
Cc1cc(C)nc(SCc2ccc(Cl)cc2)n1	100	102	107	94	102	2
O=S(=O)(Nc1c(O)ccc2ccccc12)c1ccccc1	?	?	237*[may fluoresce violet]	94	42*[may fluoresce violet]	-19
O=C(Nc1ccc(F)cc1F)C1CCCN1S(=O)(=O)c1ccc(-c2ccc(=O)[nH]n2)s1 (centres undefined)	?	?	253*[may fluoresce violet]	48	42*[may fluoresce violet]	9
Cc1c(C(=O)Nc2ccc3c(c2)OCCO3)sc2ncnc(N3CCCCC3C)c12 (centres undefined)	85	84	92	96	91	-2
O=[N+]([O-])c1ccc(CSc2nc3ccccc3[nH]2)cc1	93	88	98	97	99	6
CCCC(=O)C1=C(O)C(C(=O)OC)C(C)(C)CC1=Nc1cccc2ccccc12 (centres undefined)	.	?	177*[may fluoresce violet]	91	69	0
COC(=O)C1=C(N)Oc2cc(C)n(CC3CCCO3)c(=O)c2C1c1ccccc1OC (centres undefined)	?	?	247*[may fluoresce violet]	61	68	-10
COc1cccc(C(=O)N/N=C(\CC(C)C)c2ccccc2)c1	97	108	183*	102	103	8
C#CCOCCOCCOCCNc1nc(N2CCN(C(=O)CCCCCCCCCCNC(=O)[C@H]([C@@H](C)CC)n3cc(CCCCN=C(N)N)nn3)CC2)nc(N2CCN(C(=O)CCCCCCCCCCNC(=O)[C@H](CCCCN)n3cc(C[C@@H](C)CC)nn3)CC2)n1	96	102	102	187*	74	39
COc1ccc(OC)c(-c2nc(C(N)=O)c3[nH]c(=O)n(-c4ccc(F)cc4)c3n2)c1	101	94	99	105	98	2
CC(=O)C(Sc1nc(N2CCOCC2)nc(N2CCOCC2)n1)C(=O)Nc1ccccc1 (centres undefined)	93	95	100	93	95	70*
c1cncc(Nc2nc(-c3cccnc3)cs2)c1	101	107	97	94	94	-10
O=c1[nH]c2ccc(S(=O)(=O)N3CCCCC3)cc2[nH]c1=O	108	105	104	105	100	-8
O=C(/C(=C/O)N=Nc1ccc(Cl)cc1)c1ccncc1	78	68	122	203*	64	2
Oc1ccc(/C=N/Nc2ncc(Cl)cc2Cl)cc1	102	109	108	94	104	4
CCOC(=O)c1c(NC(=O)CN2CCCc3ccccc32)sc(C(C)=O)c1C	?	?	213*[may fluoresce violet]	88	54	-4
Cc1ccc(CNC(=O)c2nnn(-c3cccc(C)c3)c2N)cc1	88	85	92	107	92	7
O=C(CN1CCCCCC1)Nc1ccccc1Oc1ccccc1	104	107	99	104	98	-19
SMILES	AGP1-GFP MLPCN	CIT2 TOR yeast	MEP2-GFP yeast	LAP4 TOR yeast	RPL19A TOR yeast	GASC-1 inh
CN(Cc1ccc(Cl)c(Cl)c1)C(=O)C1CSC2(C)CCC(=O)N12 (centres undefined)	99	96	98	99	95	9
O=C(O)c1nn(-c2cccc(Cl)c2)c(=O)cc1O	102	99	100	105	103	14
COC(=O)CCC(=O)N1CCC(CCC(=O)NCc2ccc(F)cc2)CC1	110	103	103	100	102	-7
Fc1ccc(N2CCN(c3nnnn3-c3ccccc3)CC2)cc1	100	106	99	106	99	15
O=C(NCc1ccccc1)C(c1ccncc1)N(C(=O)c1ccccn1)c1ccccc1 (centres undefined)	56	95	98	99	102	3
Cn1c(=O)c2c(ncn2CC(=O)Nc2nc(-c3ccccc3Cl)cs2)n(C)c1=O	?	?	210*[may fluoresce violet]	69	13*[may fluoresce violet]	-3
CC(C)c1ccc(NC(=O)C2CCC(CNC(=O)[C@@H]3Cc4ccccc4CN3)CC2)cc1 (some centres undefined)	98	98	95	93	98	-11
O=[N+]([O-])c1cc(/C=N/O)ccc1Oc1ccccc1Cl	95	94	187*	118	76	5
COc1cc(/C=C/C(=O)c2c(O)ccc3c(C)cc(=O)oc23)ccc1O	88	61	91	160*	89	0
COC(=O)c1cc(OC)c(OC)cc1NC(=O)CSc1nnnn1Cc1ccccc1	?	?	230*[may fluoresce violet]	71	56	-15
CC(C)C(NS(=O)(=O)c1cccs1)C(=O)N1CCC(C(N)=O)CC1 (centres undefined)	95	90	96	88	94	8
COc1cccc2cc(C(=O)C3=C(O)C(=O)N(c4cc(C)on4)C3c3cccs3)oc12 (centres undefined)	96	100	98	82	105	-1
CCC(C)[C@H](NC(=O)N1CC(=O)Nc2ccccc21)C(=O)NC(C)CCc1ccccc1 (some centres undefined)	101	103	96	91	101	5
CCN(CC)CCN(CC(=O)N(C1CCCCC1)C1CCCCC1)C(=O)c1ccco1	18	?	226*[may fluoresce violet]	72	77	7
CCOC(=O)c1cc(C)[nH]c1C	108	108	100	110	102	1
CC[C@@]1(C(=O)OC)N[C@H](CN(C)C(=O)c2ccc(F)cc2)[C@@H]2C(=O)N(Cc3ccccc3)C(=O)[C@@H]21	89	93	88	86	84	-7
CC[C@]12c3[nH]c4ccccc4c3CCN1C(=O)C(CC(=O)NCCCOC)C[C@@H]2C(=O)N1CCN(C(=O)C2CC2)CC1 (some centres undefined)	98	94	92	94	92	53*
COc1ccc(-c2nnc(SCC(=O)Nc3ccc(C(=O)O)cc3)n2-c2ccc(Cl)cc2)cc1	30	?	643*[may fluoresce violet]	92	39*[may fluoresce violet]	6
COc1cc(/C=N/n2cnnc2)ccc1OCCOc1ccccc1	29	?	262*[may fluoresce violet]	90	.	7
N#CC1=C(N)NC(SCc2ccc(Br)cc2)=C(C#N)C12CCCCC2	?	?	256*[may fluoresce violet]	79	18*[may fluoresce violet]	-8
CSc1ccc(-c2cc(=O)c3ccccc3o2)cc1	83	73	99	170*	80	-3
COc1ccc(CN2CCC(Oc3ccc(C(=O)N4CCCC4)cc3)CC2)c(F)c1	98	96	98	94	99	0
